# Data as given in PubChem BioAssay.
# The source made the active and inactive calls. How the calls were made is not given here.
# Assays:
# [1] = liver-stage malaria parasite load reduction – cell-based, known kinase inhibitor set, luminescence, hepatoma host viability (AID 624392); details: Plasmodium liver stage in hepatoma cells, luciferase luminescence, concentration not given here; liver cell % of control: measured here: host liver cell viability; parasite % of control: stronger effect = lower value;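 further: infected cells incubated roughly two days before readout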
# [2] = altered dexamethasone sensitivity, NF-kB reporter, cell-based, luciferase, IL-1B stimulus (AID 624486); details: IL-1B + dexamethasone, luminescence; percent of negative control (+Dex): actives lie on both sides, concentration not given here; z-score: measured here: IL-1B alone, no Dex;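 on percent of negative control (+Dex): 100% = mean signal of vehicle control wells on the plate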
# [3] = target: Cellular tumor antigen p53 (Homo sapiens) (UniProt P04637); experiment: GFP-p53 level modulators in HPV16+ cells – imaging, known kinase inhibitor set, EGFP/DsRed ratio (AID 1053116); details: GFP-p53 stability, stronger effect = higher value; EGFP object count: measured here: GFP-p53 positive objects count;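 further: cells exposed to compounds for 24 h at 37 °C before reading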
# Cellular tumor antigen p53 (Homo sapiens), sequence (P04637 whole entry, looked up): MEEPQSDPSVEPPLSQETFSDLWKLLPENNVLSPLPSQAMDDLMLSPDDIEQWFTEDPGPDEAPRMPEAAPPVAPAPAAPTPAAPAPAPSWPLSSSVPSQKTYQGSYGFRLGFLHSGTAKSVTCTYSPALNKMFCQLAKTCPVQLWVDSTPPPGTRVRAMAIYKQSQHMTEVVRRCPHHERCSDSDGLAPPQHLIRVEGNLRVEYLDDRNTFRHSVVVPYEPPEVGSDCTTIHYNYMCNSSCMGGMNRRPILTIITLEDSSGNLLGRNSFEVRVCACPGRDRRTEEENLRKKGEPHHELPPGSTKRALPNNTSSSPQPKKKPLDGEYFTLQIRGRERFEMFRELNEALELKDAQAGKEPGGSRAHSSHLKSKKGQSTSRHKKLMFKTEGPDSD
# [4] = inducers of IRF3 signaling, differentiated THP-1 – cell-based, PMA-stimulated THP-1, luminescence (AID 1053176); details: PMA-differentiated THP-1, IRF3 reporter luminescence; stronger effect = higher value
SMILES,liver cell % of control [1] [%],parasite % of control [1],percent of negative control (+Dex) [2],z-score [2],EGFP object count [3],EGFP/DsRed ratio [3],fraction signal [4]
OCCn1c(-c2ccncc2)c(-c2ccc(F)cc2)c2ncccc21,114,46% (inactive),99.5% (inactive),0.305,5.5,0.119 (inactive),-0.0135 (inactive)
CN(C)CC#Cc1cccc(C(=O)c2cnn(-c3ccc(F)cc3)c2N)c1,101,74.8% (inactive),109% (inactive),1.23,3,0.0589 (inactive),-0.001 (inactive)
Cn1cc(C2=C(c3cccc(N)c3)C(=O)NC2=O)c2ccccc21,102,14.9% (inactive),124% (active),-1.23,23.5,0.303 (inactive),-0.005 (inactive)
